BCR signal inh = blocks chronic active B-cell receptor signaling; ABC-DLBCL IkBa-CBG/CBR reporter, luminescence ratio, 4 h; Potency, µM (titrated, usually from 46.1 µM), without a hit: at the highest dose activity change, negative = inhibition, usual class: inhibitors; actives 0.05% (n = 340,000); active = well fitted inhibition curve with a large enough effect in the signal ratio, with a control signal flat, not every such curve was filed as active; inconclusive = small, poorly fitted or top-dose-only effect, or effect the other way, or a change in a side signal; the % refers to the signal ratio;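 note: potency is the fitted concentration of half-maximal effect; plate controls were basal doxycycline-induced cells for no effect and cells given 10 µM MG132 for full effect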
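Compounds up to 46 uM were incubated four hours with TMD8 cells whose green CBG68 luciferase is fused to IkappaBalpha; red CBR luminescence normalised the signal, and concentration-effect curves were fitted to fusion, red and ratio data.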
TDP1 cell CPT = DT40-hTDP1 cell growth loss with CPT | chicken DT40 Tdp1-/-;hTDP1 cells + 20 nM CPT, ATP luminescence, 48 h | Potency, µM (series often up to 46.2 µM), inactives show top-dose activity change, negative = growth inhibition, most hits filed as inhibitors | actives 12% (n = 420,000); note: potency is the fitted concentration of half-maximal effect; % is set by controls: 0 for no effect and ±100 for the full control effect; nearly all actives have a fitted effect of over 55% in size
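Chicken DT40 Tdp1-/- cells stably complemented with human TDP1 were seeded at 400 cells/well in medium containing 20 nM camptothecin, exposed to pin-transferred compounds, and grown at 37 °C for at least 48 hr. Viability was read as ATP luminescence.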
TDP1 cell noCPT = qHTS for Inhibitors of human tyrosyl-DNA phosphodiesterase 1 (TDP1): qHTS in cells in absence of CPT; DT40 Tdp1-/- hTDP1 cells, no CPT, ATP luminescence, 48 h; Potency, µM (series often up to 46.2 µM), inactives show top-dose activity change, negative = growth inhibition, hits mostly inhibitors; actives 15% (n = 420,000); note: potency is the fitted concentration of half-maximal effect; % is set by controls: 0 for no effect and ±100 for the full control effect; nearly all actives have a fitted effect of over 55% in size
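Luminescent ATP content (CellTiter-Glo) served as the growth readout. Knockout chicken DT40 cells expressing human TDP1 were exposed to compounds without camptothecin for a minimum 48 hr at 37 °C.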
MCF10A rerep = induces DNA re-replication in MCF 10a normal breast cells | AID 624296 | Potency, µM (series often up to 46.1 µM), without a hit: top-dose activity, positive = re-replication, hits mostly activators | actives 2.9% (n = 350,000) | MCF 10A DNA re-replication, Hoechst nuclear intensity, 48 h; note: potency is the fitted concentration of half-maximal effect; % of control where 0% means no effect; nearly all actives have a fitted effect of over 50% in size
IL-1B inflam inh = blocks inflammasome-driven IL-1 beta release; actives 4.7% (n = 360,000); activity change, % at 57.5 µM; THP-1 LPS/ATP IL-1B secretion, AlphaLISA, 16 h; hits give low values; in the data active = activity change below about -50%; inconclusive = mostly about -30% to -49%; note: % is set by controls: 0 for no effect and ±100 for the full control effect
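Secreted IL-1B measured by AlphaLISA bead assay after 16 h compound exposure of THP-1 cells; compounds (final up to 57.5 uM) added 1 h before LPS (250 ng/mL) and ATP (1.25 mM) stimulation; lower signal means less secretion.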
SW480 rerep = inducers of DNA re-replication in SW480 colon cancer cells; actives 1.8% (n = 340,000); Potency, µM (titrated, usually from 46.1 µM), for inactives: top-dose re-replication activation, most hits filed as activators; AID 624297; SW480 DNA re-replication, Hoechst DNA content imaging, 48 h; note: potency is the fitted concentration of half-maximal effect; % of control where 0% means no effect; nearly all actives have a fitted effect of over 55% in size
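Cells (250 per well) received 23 nL compound or DMSO by pin tool and were kept 48 hr at 37 C, 5% CO2. Nuclei were then stained with Hoechst for 40 min and scanned for DNA content.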
* = called active by the depositor; ? = inconclusive; . = no result shown; [ ] = remark or other dose. Shown are actives, neighbours in structure and some others; about 19% of the full set was active somewhere. Unless noted, calls come from the whole dose curve; as a rule, active = well fitted curve in the direction sought with a large enough effect; inconclusive = small, poorly fitted or top-dose-only effect, or another doubt; inactive = no such curve, though single readings can be large; an effect the other way counts as inactive or inconclusive.

SMILES	BCR signal inh	TDP1 cell CPT	TDP1 cell noCPT	MCF10A rerep	IL-1B inflam inh	SW480 rerep
N#Cc1c(-c2ccc3c(c2)OCO3)csc1N	-12%	-19%	-26%	0%	-60*	-6%
CCC(C(=O)NC(C)(C)C)N(Cc1ccco1)C(=O)CNS(=O)(=O)c1ccc(OC)cc1 (configuration not stated)	0%	4%	-4%	-25%	-2	20%
COc1ccc(C2/C=C\CN(C(=O)c3ccccc3)CC(=O)N2Cc2ccc(F)cc2)cc1 (configuration not stated)	-1%	-27%	?	-4%	3	-2%
Cc1ccccc1NC(=O)c1ccccc1OCC(=O)Nc1ccc(Br)cc1	.	?	14µM*	.	.	.
CNC(=S)N/N=C/c1cn(CCOc2ccccc2OC)c2ccccc12	?	3.7µM*	6.5µM*	7%	-25	1%
CC(=O)Nc1ccc(NC(=O)c2ccc(CN3CCc4ccccc4C3)cc2)cc1	1%	-28%	?	2%	22	-11%
CCc1ccccc1NC(=O)CN1C(=O)C2CCCN2c2ccc(S(=O)(=O)N(CC)CC)cc21 (configuration not stated)	.	-23%	-27%	.	.	.
COc1ccc(N2CC(NC(=O)C(=O)c3c[nH]c4ccccc34)CC2=O)cc1 (configuration not stated)	?	-6%	-27%	.	.	.
OC1(c2ccccc2F)CCN(Cc2nnnn2Cc2ccc(F)cc2)CC1	-8%	10%	-11%	0%	15	-7%
Cc1cc(=O)c2cc(Br)ccc2n1CC(=O)NCc1ccccc1	1%	?	?	-2%	-29	-1%
CN(C)C(CNc1ncnc2ccccc12)c1c(F)cccc1Cl (configuration not stated)	2%	-17%	?	0%	18	-28%
O=C1CN(C(=O)COc2ccc(Cl)cc2Cl)C(c2ccc(F)cc2)c2cc(F)ccc2N1 (configuration not stated)	.	21µM*	?	.	.	.
O=C(Nc1ccc(-c2nc3ccccc3[nH]2)cc1)c1cccc(N2C(=O)CCC2=O)c1	1%	?	12µM*	-2%	21	-1%
Cc1ccc(NC(=O)C(C)OC(=O)COc2cccc(C(F)(F)F)c2)cc1 (configuration not stated)	10%	-10%	2%	-1%	8	-2%
Cc1ccc(C(=O)CSc2nc(N)cc(=O)[nH]2)cc1C	2%	?	?	-8%	41	-4%
C(#Cc1ccccc1)C[N+]1(CC#Cc2cccc3ccccc23)CCCC1	-1%	0.65µM*	0.058µM*	?	-62*	4%
CCc1nc2c(OCc3cc(Cl)cc(Cl)c3)cccn2c1N(C)C(=O)CC(C)C	.	26µM*	?	.	-28	.
CC(=O)ON=C1C=CC(=C(C#N)c2ccccc2)C=C1	.	2.3µM*	3.3µM*	.	-111*	.
Cc1ccc(C(=O)c2coc3ccc(O)c(CN4CCN(C)CC4)c23)cc1	-2%	13µM*	18µM*	?	-54*	?
O=C(Nc1nc2ccccc2[nH]1)c1ccccc1	?	?	?	4%	12	3%
COc1ccc(NS(=O)(=O)c2ccc3oc(=O)c4[nH]c(=O)c(=O)n(C)c4c3c2)cc1	-1%	?	?	-7%	28	-3%
O=c1c2sc3ccccc3c2n(Cc2cccc(F)c2)c(=O)n1Cc1ccccc1	.	?	16µM*	.	.	.
CN(C)Cc1c(O)ccc2cc(-c3nc4ccccc4n3C)c(=O)oc12	7%	-2%	4%	5.8µM*	28	3.7µM*
O=S(=O)(c1ccc2ccccc2c1)N1CCN(C(=S)Nc2ccc(F)c(Cl)c2)CC1	1%	?	?	10%	-69*	3%
CCN1CCN(C(=O)c2ccc3c(c2)N(Cc2ccccc2)C(=O)c2ccccc2S3(=O)=O)CC1	0%	-8%	-24%	5%	39	-7%
SMILES	BCR signal inh	TDP1 cell CPT	TDP1 cell noCPT	MCF10A rerep	IL-1B inflam inh	SW480 rerep
O=C(CSc1ccc2nnc(CCNC(=O)c3ccccc3)n2n1)NCCc1ccccc1	0%	-2%	7%	-2%	7	20%
O=C(Nc1ccc(Oc2ccc(C(=O)O)c(C(=O)O)c2)cc1)c1cccs1	?	17%	-2%	-4%	13	-3%
CCOC(=O)c1[nH]c(C)c(C(=O)/C=C/c2ccc(C(=O)O)cc2)c1C	?	9%	-22%	?	-13	?
O=C(Nc1ccc(Oc2ccccc2)nc1)C1CCN(Cc2ccccc2)CC1	-5%	?	-28%	?	?	?
Brc1ccc(-n2cnc(-c3ccccc3)c2)cc1	?	?	?	?	16	?
O=C(COc1ccccc1C(=O)Nc1ccccc1)Nc1ccc2ccccc2c1	.	?	20µM*	.	.	.
Cc1ccc(CN2CCC(C(=O)Nc3ccc(Oc4cccnc4)cc3)CC2)cc1	-1%	18µM*	16µM*	-3%	5	0%
OC[C@@H]1CN(Cc2ccc(F)cc2)C[C@H](n2cnc3c(N4CCCC4)ncnc32)O1	.	?	?	.	-91*	.
COc1ccc(-c2noc(-c3ccc(NCC4CCCO4)c([N+](=O)[O-])c3)n2)cc1OC (configuration not stated)	.	?	-27%	.	.	.
Cc1cccc(CNc2ccnc(-c3ccccc3C(F)(F)F)n2)c1	.	18µM*	?	.	.	.
COc1ccc(Cl)cc1NC(=O)CN1CCN(Cc2ccccc2)CC1	-3%	?	?	?	-15	-1%
Cc1ccc(S(=O)(=O)N2CCOCC2)cc1C(=O)N1CCC(Cc2ccccc2)CC1	-1%	?	15µM*	6%	-30	-1%
CC1(OC(=O)CCc2ccccc2)C(=O)C=C2C=C(c3ccc(C#N)cc3)N(C3CCCCC3)C=C2C1=O (configuration not stated)	?	26µM*	?	0%	23	-15%
COc1ccc(O)c(/C=N/NC(=O)c2cccc(N3CCCC3=O)c2)c1	2%	5.2µM*	3.3µM*	3%	126	?

Source: PubChem (National Center for Advancing Translational Sciences (NCATS))
